Screening data as filed in PubChem.
Gal4-VP16 FLuc – VP16 counterscreen qHTS for inhibitors of ROR gamma transcriptional activity. Potency, µM (highest dose often 53.6 µM), for inactives: at the top dose activity, negative = inhibition, actives largely listed as inhibitors. Drosophila S2 Gal4-VP16 UAS-luciferase, luminescence, 20 h. 310,000 compounds, 3.5% hits;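 note: Gal4-VP16 expression switched on by copper sulfate through the metallothionein promoter; % is set by controls: 0 for no effect and ±100 for the full control effect; nearly all actives have a fitted effect of over 50% in size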
GLP-1R agonist – qHTS of GLP-1 Receptor Agonists; Glucagon-like peptide 1 receptor (Homo sapiens), P43220; HEK293 GLP-1R CRE-luciferase, luminescence, 4-6 h; cells express a hypersensitive GLP-1R form; Potency, µM (titrated, usually from 45.6 µM), for the others: top-dose activation, hits mostly activators; 380,000 compounds, 0.007% hits; note: % of control where 0% means no effect
Target sequence (P43220 whole entry, looked up): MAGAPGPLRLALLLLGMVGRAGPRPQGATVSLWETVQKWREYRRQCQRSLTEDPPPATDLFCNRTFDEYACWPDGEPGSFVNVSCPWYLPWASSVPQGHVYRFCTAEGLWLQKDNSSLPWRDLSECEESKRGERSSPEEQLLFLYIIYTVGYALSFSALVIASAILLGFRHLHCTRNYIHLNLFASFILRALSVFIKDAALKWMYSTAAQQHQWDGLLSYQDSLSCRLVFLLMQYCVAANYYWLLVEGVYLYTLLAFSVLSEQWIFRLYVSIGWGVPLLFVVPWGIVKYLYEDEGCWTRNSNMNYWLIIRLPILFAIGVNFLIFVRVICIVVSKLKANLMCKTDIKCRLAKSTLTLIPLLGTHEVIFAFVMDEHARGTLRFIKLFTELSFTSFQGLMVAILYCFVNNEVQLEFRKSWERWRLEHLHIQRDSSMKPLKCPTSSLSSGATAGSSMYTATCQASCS
GLP1R cytotox – qHTS of GLP-1 Receptor Inverse Agonists: Cytotox Screen; 410,000 compounds, 0.13% hits; Potency, µM (titrated, usually from 38.3 µM), without a hit: at the top dose activity change, negative = inhibition, actives largely listed as inhibitors; AID 624418, 2012; HEK293 cAMP-luciferase reporter cells, luminescence, 24 h;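 note: loss of luciferase light is scored as toxicity; % is set by controls: 0 for no effect and ±100 for the full control effect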
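1536-well qHTS counterscreen of the MLSMR; 200 cells/uL, 12 h pre-incubation, 23 nL cpd, 24 h at 37 deg C 5% CO2, luciferase detection reagent, 12 min RT, luminescence. Inhibition = undesired.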
RORg inh – qHTS for inhibitors of ROR gamma transcriptional activity; Nuclear receptor ROR-gamma (Mus musculus), P51450; Drosophila S2 Gal4-RORgamma UAS-luciferase reporter, 20 h; AID 2551, 2010; 310,000 compounds, 5.4% hits; Potency, µM (top dose mostly 53.6 µM), for inactives: top-dose activity change, negative = inhibition, most hits filed as inhibitors; note: % is set by controls: 0 for no effect and ±100 for the full control effect; nearly all actives have a fitted effect of over 60% in size
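Using a luciferase readout, inhibitors were identified by reduced reporter activity in Drosophila cells coexpressing a copper-inducible Gal4–ROR gamma fusion and UAS-driven Photinus luciferase, incubated 20 hr after 700 uM copper sulfate.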
GLP-1R inv ag – qHTS of GLP-1 Receptor Inverse Agonists (Inhibition Mode); Glucagon-like peptide 1 receptor (Homo sapiens), P43220; HEK293 GLP-1R CRE-luciferase, luminescence, 24 h; GLP-1R form is constitutively active; Potency, µM (titrated, usually from 38.3 µM), without a hit: top-dose activity change, negative = inhibition, hits mostly inhibitors; 410,000 compounds, 1.6% hits; note: % is set by controls: 0 for no effect and ±100 for the full control effect; nearly all actives have a fitted effect of over 55% in size
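Inverse agonists were sought by their lowering of basal cAMP reporter luciferase output in HEK293 cells stably carrying constitutively active human GLP-1R, after 24 h compound treatment.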
Active calls of the source: *; [ ] = another dose, or the depositor's remark. Only some compounds are listed: those with a hit (about 5.9% of all), similar ones and a draw of the others. Calls come from the whole dose curve; as a rule, active = well fitted curve in the direction sought with a large enough effect; inconclusive = small, poorly fitted or top-dose-only effect, or another doubt; inactive = no such curve, though single readings can be large; an effect the other way counts as inactive or inconclusive. Potency is the fitted concentration of half-maximal effect.

Results for CCOC(=O)C1(CCc2ccccc2)CCN(Cc2ccccn2)CC1 ?
Gal4-VP16 FLuc: 11.2µM*; GLP-1R agonist: 12.7%; GLP1R cytotox: inconclusive; RORg inh: 5.01µM*; GLP-1R inv ag: inconclusive

How did O=[N+]([O-])c1ccc(/C=N/NC2=NS(=O)(=O)c3ccccc32)cc1 do in these assays?
Gal4-VP16 FLuc: 8.6%; GLP-1R agonist: 1.9%; GLP1R cytotox: 4.8%; RORg inh: -10.5%; GLP-1R inv ag: 1.1%

What do the screens show for `CCCCN(CC)S(=O)(=O)c1ccc(C(=O)Nc2nnc(COC)o2)cc1`?
Gal4-VP16 FLuc: 3.16µM*; GLP-1R agonist: -8.7%; GLP1R cytotox: -11.4%; RORg inh: 1.26µM*; GLP-1R inv ag: -20.8%

Results for COc1cccc(Cn2c(=O)cnc3cnc(N(C)C)nc32)c1 ?
Gal4-VP16 FLuc: -12.6%; RORg inh: -18.4%

What do the screens show for `CC(=O)c1ccc(NC(=O)c2ccc(-c3ccc(Cl)cc3)o2)cc1`?
GLP1R cytotox: -15.1%; GLP-1R inv ag: inconclusive

How did O=C(NC(=S)NCc1ccccc1)c1cccc(Cl)c1 do in these assays?
Gal4-VP16 FLuc: 7.08µM*; GLP-1R agonist: 7.6%; GLP1R cytotox: inconclusive; RORg inh: 6.31µM*; GLP-1R inv ag: inconclusive

Results for CCN(CC)S(=O)(=O)c1ccc(C)c(NC(=S)N2CCN(C/C=C/c3ccccc3)CC2)c1 ?
Gal4-VP16 FLuc: inconclusive; GLP-1R agonist: 2.3%; GLP1R cytotox: -5.8%; RORg inh: 12.6µM*; GLP-1R inv ag: inconclusive

Results for CC(=O)C1=C(C)NC(=S)NC1c1cccc([N+](=O)[O-])c1 (stereo unspecified) ?
Gal4-VP16 FLuc: 8.3%; GLP-1R agonist: 0.4%; GLP1R cytotox: 13.0%; RORg inh: 10.4%; GLP-1R inv ag: 27.2%

What do the screens show for `CCOc1ccc(NC(=O)CSc2oc(-c3ccc(F)cc3)nc2S(=O)(=O)c2ccc(C)cc2)cc1`?
GLP1R cytotox: -3.3%; GLP-1R inv ag: 6.5%

Results for Cn1cccc1CNC(=S)Nc1ccccc1F ?
Gal4-VP16 FLuc: 0.8%; GLP-1R agonist: 2.3%; GLP1R cytotox: 42.2%; RORg inh: 12.6µM*; GLP-1R inv ag: -6.8%

How did CC(C)(C)NC(=S)Nc1ccc(Nc2ccccc2)cc1 do in these assays?
Gal4-VP16 FLuc: 7.08µM*; GLP-1R agonist: 4.1%; GLP1R cytotox: inconclusive; RORg inh: 1.78µM*; GLP-1R inv ag: -29.7%

What do the screens show for `COc1cccc(NC(=O)Nc2ccc(CC(=O)O)cc2)c1`?
Gal4-VP16 FLuc: 20µM*; GLP-1R agonist: -4.4%; GLP1R cytotox: -4.9%; RORg inh: inconclusive; GLP-1R inv ag: 2.1%

Results for CC(=O)NNc1nc(-c2ccccc2)cs1 ?
Gal4-VP16 FLuc: -6.4%[10 µM]; GLP-1R agonist: -1.4%; GLP1R cytotox: -18.2%; RORg inh: 1.8%; GLP-1R inv ag: -8.7%

How did O=c1n(Cc2cc3c(cc2Cl)OCO3)c(=O)n2n1CC[C@H]1/C(=N\OC[C@@H](O)COCc3ccco3)[C@H]3O[C@@H]3[C@@H](O)[C@@H]12 do in these assays?
Gal4-VP16 FLuc: -8.2%[10 µM]; RORg inh: -10.7%[10 µM]

How did CCC(C(=O)Nc1ccncc1)c1ccccc1 (stereo unspecified) do in these assays?
Gal4-VP16 FLuc: 12.6µM*; GLP-1R agonist: -0.5%; GLP1R cytotox: -11.9%; RORg inh: inconclusive; GLP-1R inv ag: -25.7%

What do the screens show for `CCOC(=O)C1=C(c2ccccc2)NC(=S)NC1C` (stereo unspecified)?
Gal4-VP16 FLuc: inconclusive; GLP-1R agonist: 0.1%; GLP1R cytotox: 11.2%; RORg inh: 10µM*; GLP-1R inv ag: -9.0%

What do the screens show for `O=C(N/N=C/c1ccc(Br)s1)c1c[nH]c2ccccc12`?
Gal4-VP16 FLuc: inconclusive; GLP-1R agonist: 2.2%; GLP1R cytotox: -18.2%; RORg inh: inconclusive; GLP-1R inv ag: -28.2%

How did CN(C)c1ccc(C(=S)Nc2ccccc2)cc1 do in these assays?
Gal4-VP16 FLuc: inconclusive; GLP-1R agonist: 7.2%; GLP1R cytotox: -19.2%; RORg inh: 12.6µM*; GLP-1R inv ag: inconclusive
